Laboratory results as given in PubChem BioAssay (NCATS).
Inconclusive results are not listed. The source made the active and inactive calls. Calls follow the shape of the dose curve; as a rule, active = well fitted curve in the direction sought with a large enough effect; inconclusive = small, poorly fitted or top-dose-only effect, or another doubt; inactive = no such curve, though single readings can be large; an effect the other way counts as inactive or inconclusive.

Columns and labels:
CRL-7250 = normal cell line; test: Cytotoxic Profiling of Annotated Libraries Using Quantitative High-Throughput Screening (AID 1296008); conditions: Five cell lines viability, CellTiter-Glo ATP luminescence, 48-72 h; max response: stronger effect = lower value; also: nearly all actives have a fitted effect of over 60% in size; as to max response: % is scaled to controls: 0 for no effect and ±100 for the full control effect
Method in brief: (§1)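 Cytotoxicity was measured as CellTiter-Glo ATP luminescence, read after 10 min at room temperature. Compound treatment of the cells lasted 48 or 72 hr at 37 degrees Celsius in a qHTS format.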

HEK293 = test: as above; conditions: Five cell lines viability, CellTiter-Glo ATP luminescence, 48-72 h; max response: stronger effect = lower value
Method in brief: as §1

HaCat [1] = test: as above; conditions: Five cell lines viability, CellTiter-Glo ATP luminescence, 48-72 h; max response: stronger effect = lower value
Method in brief: as §1

KB-3-1 = test: as above; conditions: Five cell lines viability, CellTiter-Glo ATP luminescence, 48-72 h; max response: stronger effect = lower value
Method in brief: as §1

NIH3T3 [2] = test: as above; conditions: Five cell lines viability, CellTiter-Glo ATP luminescence, 48-72 h; max response: stronger effect = lower value
Method in brief: as §1

HACAT [3] = test: qHTS assay to identify novel small-molecules to repurpose for Merkel cell carcinoma treatment (AID 1296009); conditions: MCC and control cell lines, CellTiter-Glo viability, 72 h; at 44.8 µM (top of the series) unless noted; also: nearly all actives have a fitted effect of over 60% in size
Method in brief: (§2)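 72 hr, 37 degree celsius; NPC 8-pt / MIPE 11-pt dose response; compound pinned in DMSO; CellTiter-Glo, 10 min RT, luminescence; normalized to no-cell and DMSO controls.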

NIH3T3 [4] = test: as above; conditions: MCC and control cell lines, CellTiter-Glo viability, 72 h; at 44.8 µM (top of the series) unless noted
Method in brief: as §2

C33A = test: Primary qHTS to identify gynecologic anti-cancer compounds using libraries of approved drugs and bioactive compounds (AID 1345084); conditions: Gynecologic cancer cell panel viability, ATPlite luminescence, 48 h; series mostly up to 57.5 µM; also: % is scaled to controls: 0 for no effect and ±100 for the full control effect; nearly all actives have a fitted effect of over 55% in size
Method in brief: (§3)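 ATP-based viability (ATPlite), 1,000 cells/well, 16 h pre-incubation, 48 h compound at 37 C, 5% CO2, 15 min RT before read.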

CAOV3 = test: as above; conditions: Gynecologic cancer cell panel viability, ATPlite luminescence, 48 h; series mostly up to 57.5 µM
Method in brief: as §3

CASKI = test: as above; conditions: Gynecologic cancer cell panel viability, ATPlite luminescence, 48 h; series mostly up to 57.5 µM
Method in brief: as §3

Es-2 = test: as above; conditions: Gynecologic cancer cell panel viability, ATPlite luminescence, 48 h; series mostly up to 57.5 µM
Method in brief: as §3

HeLa = test: as above; conditions: Gynecologic cancer cell panel viability, ATPlite luminescence, 48 h; series mostly up to 57.5 µM
Method in brief: as §3

Hek293T = test: as above; conditions: Gynecologic cancer cell panel viability, ATPlite luminescence, 48 h, control line for the selectivity index; series mostly up to 57.5 µM
Method in brief: as §3

JEG-3 = test: as above; conditions: Gynecologic cancer cell panel viability, ATPlite luminescence, 48 h; series mostly up to 57.5 µM
Method in brief: as §3

OV90 = test: as above; conditions: Gynecologic cancer cell panel viability, ATPlite luminescence, 48 h; series mostly up to 57.5 µM
Method in brief: as §3

COc1ccc(N2CCN(CCCNC(=O)Cn3c(=O)c4cccn4c4c(C)ccnc43)CC2)cc1
inactive: max response (CRL-7250) -6.16% | max response (HEK293) -13.3% | outcome (HaCat [1]) | max response (KB-3-1) 6.93% | outcome (NIH3T3 [2]) | outcome (HACAT [3]) | outcome (NIH3T3 [4]) | Potency (C33A) | Potency (CAOV3) | outcome (CASKI) | Potency (Es-2) | Potency (HeLa) | Potency (Hek293T) | Potency (JEG-3) | Potency (OV90)

O=C(O)Cn1nnc(-c2ccc(CN(CCCCOc3ccc(CN4CCCC4)cc3)CCc3ccccc3)cc2)n1
inactive: outcome (CRL-7250) | max response (HEK293) -0.898% | outcome (HaCat [1]) | max response (KB-3-1) 9.81% | outcome (NIH3T3 [2]) | outcome (HACAT [3]) | outcome (NIH3T3 [4]) | Potency (C33A) | Potency (CAOV3) | outcome (CASKI) | Potency (Es-2) | Potency (HeLa) | Potency (Hek293T) | Potency (JEG-3) | Potency (OV90)

CC[C@H]1OC(=O)[C@H](C)C(=O)[C@H](C)[C@@H](OC2O[C@H](C)C[C@H](N(C)C)[C@H]2O)[C@@H](C)C[C@@H](C)C(=O)/C=C/[C@]1(C)O (stereo not given in full)
inactive: max response (CRL-7250) -0.333% | max response (HEK293) -11.3% | outcome (HaCat [1]) | max response (KB-3-1) 7.73% | outcome (NIH3T3 [2]) | outcome (HACAT [3]) inactive [at 17.4 µM] | outcome (NIH3T3 [4]) inactive [at 17.4 µM] | Potency (C33A) | Potency (CAOV3) | outcome (CASKI) | Potency (Es-2) | Potency (HeLa) | Potency (Hek293T) | Potency (JEG-3) | Potency (OV90)

COC(=O)C1(O)C(OC(C)=O)CCC2C3(CC(c4ccoc4)OC3=O)C(C)=CCC21C(=O)OC (stereo not given)
inactive: max response (CRL-7250) -2.77% | max response (HEK293) 4.98% | outcome (HaCat [1]) | max response (KB-3-1) 9.04% | outcome (NIH3T3 [2]) | outcome (HACAT [3]) inactive [at 17.4 µM] | outcome (NIH3T3 [4]) inactive [at 17.4 µM] | Potency (C33A) | Potency (CAOV3) | outcome (CASKI) | Potency (Es-2) | Potency (HeLa) | Potency (Hek293T) | Potency (JEG-3) | Potency (OV90)

COc1cc(C2Oc3c(OC)cc(/C=C/C(=O)OC4CC(O)(C(=O)O)CC(O)C4O)cc3C2CO)ccc1O (stereo not given)
inactive: max response (CRL-7250) -7.61% | max response (HEK293) 1.22% | outcome (HaCat [1]) | max response (KB-3-1) 9.01% | outcome (NIH3T3 [2]) | outcome (HACAT [3]) inactive [at 17.4 µM] | outcome (NIH3T3 [4]) inactive [at 17.4 µM] | Potency (C33A) | Potency (CAOV3) | outcome (CASKI) | Potency (Es-2) | Potency (HeLa) | Potency (Hek293T) | Potency (JEG-3) | Potency (OV90)

C=C1C(=O)OC[C@H]2C(C(=O)O)=CC3CC(C)(C)C[C@@]132 (stereo not given in full)
inactive: outcome (CRL-7250) | max response (HEK293) 4.17% | outcome (HaCat [1]) | outcome (KB-3-1) | outcome (NIH3T3 [2]) | outcome (HACAT [3]) | outcome (NIH3T3 [4]) | Potency (C33A) | Potency (CAOV3) | outcome (CASKI) | Potency (Es-2) | Potency (HeLa) | Potency (Hek293T) | Potency (JEG-3) | Potency (OV90)

COC1OC(OC)C(O)(CCC2(C)C(C)CCC3(C)C2CC(O)C(O)C32CO2)C1O (stereo not given)
inactive: max response (CRL-7250) -2.11% | max response (HEK293) 1.57% | outcome (HaCat [1]) | max response (KB-3-1) 5.15% | outcome (NIH3T3 [2]) | outcome (HACAT [3]) inactive [at 17.4 µM] | outcome (NIH3T3 [4]) inactive [at 17.4 µM] | Potency (C33A) | Potency (CAOV3) | outcome (CASKI) | Potency (Es-2) | Potency (HeLa) | Potency (Hek293T) | Potency (JEG-3) | Potency (OV90)

CC(=O)N[C@H](Cc1c[nH]c2ccccc12)C(=O)OCc1cc(C(F)(F)F)cc(C(F)(F)F)c1
inactive: max response (CRL-7250) -4.46% | max response (HEK293) -2.25% | outcome (HaCat [1]) | outcome (KB-3-1) | outcome (NIH3T3 [2]) | outcome (HACAT [3]) | outcome (NIH3T3 [4]) | Potency (C33A) | Potency (CAOV3) | outcome (CASKI) | Potency (Es-2) | Potency (HeLa) | Potency (Hek293T) | Potency (JEG-3) | Potency (OV90)

Cc1cc(-n2c(=O)[nH]c(=O)n(C)c2=O)ccc1Oc1ccc(SC(F)(F)F)cc1
inactive: max response (CRL-7250) -0.879% | max response (HEK293) 4.1% | outcome (HaCat [1]) | max response (KB-3-1) 1.4% | outcome (NIH3T3 [2]) | outcome (HACAT [3]) | outcome (NIH3T3 [4]) | Potency (C33A) | Potency (CAOV3) | outcome (CASKI) | Potency (Es-2) | Potency (HeLa) | Potency (Hek293T) | Potency (JEG-3) | Potency (OV90)

C[C@@H]1O[C@@H](O[C@H]2[C@H](O[C@H]3[C@H](O[C@H]4CC[C@@]5(C)C(CC[C@]6(C)C5CC=C5[C@@H]7CC(C)(C)C[C@@H](O)[C@]7(C)CC[C@]56C)[C@@]4(C)CO)O[C@H](C(=O)O)[C@@H](O)[C@@H]3O)O[C@H](C(=O)O)[C@H](O)[C@@H]2O)[C@H](O)[C@H](O)[C@H]1O (stereo not given in full)
inactive: max response (CRL-7250) -5.52% | max response (HEK293) -6.47% | outcome (HaCat [1]) | max response (KB-3-1) -1.92% | outcome (NIH3T3 [2]) | outcome (HACAT [3]) inactive [at 9.27 µM] | outcome (NIH3T3 [4]) inactive [at 9.27 µM] | activity change, negative = cytotoxicity (C33A) 8.86% [at 11.6 µM] | activity change, negative = cytotoxicity (CAOV3) -0.141% [at 11.6 µM] | activity change, negative = cytotoxicity (CASKI) 16.2% [at 11.6 µM] | activity change, negative = cytotoxicity (Es-2) -1.06% [at 11.6 µM] | activity change, negative = cytotoxicity (HeLa) 4.67% [at 11.6 µM] | activity change, negative = cytotoxicity (Hek293T) 5.2% [at 11.6 µM] | activity change, negative = cytotoxicity (JEG-3) 7.1% [at 11.6 µM] | activity change, negative = cytotoxicity (OV90) 2.01% [at 11.6 µM]
